{"source": "PubChem BioAssay (NCI)", "note": "About 83,000 compounds went through this panel and 20% of them were active in at least one assay; those are over-represented in the sample as a whole.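 Single-dose data. Exposure time 48 hours. Values below 10 considered active.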 A number with no mark means an inactive call. Active and inactive are the calls of the source.", "data": [{"tested_on": "PC-3 prostate", "assay": "NCI-60 one-dose screen, 48 h (100 = growth as untreated, 0 = no growth, -100 = all killed)", "details": "10 µM unless noted", "units": {"growth": "%"}, "values": [{"smiles": "COc1ccc(CNc2c3ccccc3nc3ccccc23)cc1", "growth": 34}, {"smiles": "O=[N+]([O-])c1cccc(-c2nc3cc4nc5ccccc5[nH]c4cc3n2)c1", "growth": 93.2}, {"smiles": "COc1c(C(=O)Nc2ccc(C)c(Br)c2)ccc2ccccc12", "growth": 87.7}, {"smiles": "O=C1C(Cl)=C(NCCCCCCNC2=C(Cl)C(=O)c3ccccc3C2=O)C(=O)c2ccccc21", "growth": 82.2}, {"smiles": "O=C1c2c(c3c4ccccc4[nH]c3c3ccc4ccccc4c23)C(=O)N1CCN1CCNCC1", "growth": 56.6}, {"smiles": "COc1ccccc1CNc1c2ccccc2nc2ccccc12", "growth": 43.2}]}, {"tested_on": "SK-MEL-5 melanoma", "assay": "NCI-60 one-dose screen, 48 h (100 = growth as untreated, 0 = no growth, -100 = all killed)", "details": "10 µM unless noted", "values": [{"smiles": "COc1cc2c(c(OC)c1OC)CCC(c1cccc(NC(=O)c3ccc(Br)cc3)c1)O2", "note": "(stereo not drawn)", "growth": "71.4%"}, {"smiles": "N#Cc1nc(-c2ccc(F)cc2)oc1S(=O)(=O)N1CCCCC1", "growth": "88.7%"}, {"smiles": "Clc1ccc(/C=N\\N=C\\c2ccc(Cl)c(Cl)c2)cc1Cl", "growth": "93.8%"}, {"smiles": "C1CCC([PH+](C2CCCCC2)C2CCCCC2[PH+](C2CCCCC2)C2CCCCC2)CC1.[Au].[CH-]1CCCCC1C1CCCC[N-]1", "note": "(stereo not drawn)", "growth": "-98% (active)"}, {"smiles": "Cn1c(=O)c2nc(/C=C/c3ccccc3)c(=O)[nH]c2n(C)c1=S", "growth": "102%"}, {"smiles": "COc1ccc(/C=C(\\C#N)n2nnc3cc(Cl)ccc32)cc1", "growth": "-17.5% (active)"}, {"smiles": "O=C(CN1C(=O)NC2NC(=O)NC21)N/N=C/c1ccccc1[N+](=O)[O-]", "note": "(stereo not drawn)", "growth": "99.3%"}, {"smiles": "CCN(CC)CC(O)COc1c(Br)c(Br)c(Br)c2c1OC(C)(C)C2", "note": "(stereo not drawn)", "growth": "-78.9% (active)"}, {"smiles": "CCCNc1nc2ccccc2c2c1S(=O)(=O)c1ccc(Cl)cc1C2=O", "growth": "2.77% (active)"}, {"smiles": "CS(=O)(=O)Nc1cncc(-c2ccc3ncnc(Nc4cncc(Cl)c4)c3c2)c1", "growth": "95.4%"}, {"smiles": "CN(C)c1ccc(C(=O)OCCCCCCl)cc1", "growth": "98.5%"}, {"smiles": "CN(C)c1ccc(-c2c(C#N)c(N)nn2C(=O)c2ccc(NC(=O)c3ccccn3)cc2)cc1", "growth": "101%"}, {"smiles": "COCCn1cc(-c2csc(-c3cn(C)c4ccc(Br)cc34)n2)c2cccnc21", "growth": "71%"}, {"smiles": "CC1(C)COB(OCC(C)(C)COB2OCC(C)(C)CO2)OC1", "growth": "93.2%"}, {"smiles": "Cc1c[n+](Cc2ccc3ccccc3c2)cn1Cc1ccc2ccccc2c1", "growth": "-71.2% (active)"}, {"smiles": "Cn1cc(-c2csc(-c3c[nH]c4ccccc34)n2)c2cnccc21", "growth": "51.9%"}, {"smiles": "CCOC(=O)C#Cc1c(C(=O)OCC)nnn1Cc1ccc([N+](=O)[O-])cc1", "growth": "93.2%"}, {"smiles": "CCn1cc(C(=O)O)c(=O)c2cc(F)c(N3CCN(CC(=O)Nc4ccc(S(=O)(=O)Nc5nccc(C)n5)cc4)C(C)C3)c(F)c21", "note": "(stereo not drawn)", "growth": "-93.3% (active)"}, {"smiles": "C=C1C(=O)O[C@H]2[C@H]1CC/C(COC(=O)/C=C\\C(=O)NCc1ccc(Cn3c(=O)sn(CCI)c3=O)cc1)=C\\CC[C@@]1(C)O[C@@H]21", "growth": "101%"}, {"smiles": "CC1CN(S(=O)(=O)c2oc(-c3ccc(Cl)cc3)nc2C#N)CC(C)O1", "note": "(stereo not drawn)", "growth": "92.7%"}, {"smiles": "Cc1ccc(C)n1-c1ccccc1-n1c(C)ccc1C", "growth": "104%"}, {"smiles": "CCCCCCC12CCC(=O)N1CCc1cncn12", "note": "(stereo not drawn)", "growth": "99.1%"}, {"smiles": "CNC(=O)c1[nH]cc(-c2ccc(OC)cc2)c1-c1cc(OC)c2c(c1OC)OCO2", "growth": "100%"}, {"smiles": "C#Cc1c2c(c(OC)c3c1OCO3)[C@H]([C@H]1OC(=O)c3c1ccc(OC)c3OC)N(C)CC2", "growth": "93.4%"}, {"smiles": "C=CCc1c(O)c(C(=O)/C=C/c2ccccc2)c(OC)c2ccoc12", "growth": "33.3%"}, {"smiles": "O=S(=O)(Nc1ccc(F)cc1F)c1ccc(-c2cnc(C3CC3)o2)cc1", "growth": "6.16% (active)"}, {"smiles": "CN1CCN(c2cc(Nc3cc(C4CC4)[nH]n3)nc(Nc3ccc(CC(=O)NCc4cccc(F)c4)cc3)n2)CC1", "growth": "68.6%"}, {"smiles": "CC(C)(C)[Si](C)(C)OC1[C@@H](CNC(=O)NC(=O)NC(N)=O)O[C@@H](n2cnc3c(NC(=O)Nc4ccccc4)ncnc32)[C@H]1O[Si](C)(C)C(C)(C)C", "note": "(stereo partly drawn)", "growth": "91.8%"}, {"smiles": "COc1ccc(OC)c(-c2nc(SCC(=O)c3ccc(C#N)cc3)[nH]c(=O)c2C#N)c1", "growth": "106%"}, {"smiles": "COc1ccc(C(C)=O)cc1S(=O)(=O)Nc1c(N)nc(SC)[nH]c1=O", "growth": "100%"}, {"smiles": "CCOC(=O)C1=C(N)Oc2c(sc3c(F)cccc23)C1c1ccc(O)cc1", "note": "(stereo not drawn)", "growth": "18%"}, {"smiles": "CCNCCNc1cc(-c2ccc(C(F)(F)F)cc2)c(C#N)c2nc3ccccc3n12", "growth": "-91.8% (active)"}]}]}
